Measurements from PubChem BioAssay (NCATS).
Records with an inconclusive call do not appear. Active and inactive are the calls of the source. Unless noted, calls follow the shape of the dose curve; as a rule, active = well fitted inhibition curve with a large enough effect; inconclusive = small, poorly fitted or top-dose-only effect; inactive = flat fitted curve, though single readings scatter.

Legend:
[1] = qHTS drug screen for cell cycle checkpoint inhibitors in PARPi-resistant BRCA-mutant ovarian cancer cell lines. (AID 1963452; calls by dose curve); conditions: PEO1/OlaR viability, CellTiter-Glo luminescence, 96 h, stronger effect = lower value
How it was run: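 PEO1, PEO4 and PEO1/OlaR ovarian cancer cells, 600 per well, exposed 96 h at 37C to a dilution series. Viability read by CellTiter-Glo luminescence, normalized to DMSO and empty wells; activity summarized as Z-AUC.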

[2] = qHTS for identification of novel therapeutic agents for treatment of microphthalmiaassociated transcription factor (MiT) renal cell carcinoma (RCC) (AID 1963991; calls by dose curve; also: potency is read from the fitted curve at half-maximal effect); conditions: CellTiter-Glo, 48 h; for z-score: stronger effect = lower value
How it was run: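 Three TFE3-fusion RCC cell lines (UOK109, UOK124, UOK145), 500 cells/well, were exposed to the 1912-compound MIPE 4.0 library for 48 hours at 37 C. Viability was read by CellTiter-Glo luminescence, normalised to DMSO (100%) and empty wells (0%), with 11-concentration curve fits.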

[3] = qHTS profiling for inhibitors of Plasmodium falciparum proliferation (AID 504749); also: potency is read from the fitted curve at half-maximal effect;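 as to activity, negative = inhibition: 0% = DMSO vehicle and full inhibition = artemisinin control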; as to all read-outs here: nearly all actives have a fitted effect of over 60% in size; conditions: P. falciparum in erythrocytes, SYBR Green DNA, 72 h; for activity, negative = inhibition: at 28.7 µM (top of the series)
How it was run: (§1)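 Readout was DNA-dye fluorescence from lysed cultures, ex 485/em 535 nm. Parasitized red cells had grown 72 h with compound; data scaled between 0.29 uM artemisinin and DMSO wells and corrected using vehicle-only plates.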

7G8 = assay: as above; conditions: P. falciparum in erythrocytes, SYBR Green DNA, 72 h; series mostly up to 28.7 µM
How it was run: as §1

AA1029 = assay: as above; conditions: P. falciparum in erythrocytes, SYBR Green DNA, 72 h; series mostly up to 28.7 µM
How it was run: as §1

AS120 = assay: as above; conditions: P. falciparum in erythrocytes, SYBR Green DNA, 72 h; series mostly up to 28.7 µM
How it was run: as §1

ATS189 = assay: as above; conditions: P. falciparum in erythrocytes, SYBR Green DNA, 72 h; series mostly up to 28.7 µM
How it was run: as §1

ATS95 = assay: as above; conditions: P. falciparum in erythrocytes, SYBR Green DNA, 72 h; series mostly up to 28.7 µM
How it was run: as §1

C2A = assay: as above; conditions: P. falciparum in erythrocytes, SYBR Green DNA, 72 h; series mostly up to 28.7 µM
How it was run: as §1

CP185 = assay: as above; conditions: P. falciparum in erythrocytes, SYBR Green DNA, 72 h; series mostly up to 28.7 µM
How it was run: as §1

CP191 = assay: as above; conditions: P. falciparum in erythrocytes, SYBR Green DNA, 72 h; series mostly up to 28.7 µM
How it was run: as §1

CP192 = assay: as above; conditions: P. falciparum in erythrocytes, SYBR Green DNA, 72 h; series mostly up to 28.7 µM
How it was run: as §1

CP194 = assay: as above; conditions: P. falciparum in erythrocytes, SYBR Green DNA, 72 h; series mostly up to 28.7 µM
How it was run: as §1

CP201 = assay: as above; conditions: P. falciparum in erythrocytes, SYBR Green DNA, 72 h; series mostly up to 28.7 µM
How it was run: as §1

CP203 = assay: as above; conditions: P. falciparum in erythrocytes, SYBR Green DNA, 72 h; series mostly up to 28.7 µM
How it was run: as §1

CP211 = assay: as above; conditions: P. falciparum in erythrocytes, SYBR Green DNA, 72 h; series mostly up to 28.7 µM
How it was run: as §1

CP215 = assay: as above; conditions: P. falciparum in erythrocytes, SYBR Green DNA, 72 h; series mostly up to 28.7 µM
How it was run: as §1

CP217 = assay: as above; conditions: P. falciparum in erythrocytes, SYBR Green DNA, 72 h; series mostly up to 28.7 µM
How it was run: as §1

CP237 = assay: as above; conditions: P. falciparum in erythrocytes, SYBR Green DNA, 72 h; series mostly up to 28.7 µM
How it was run: as §1

3D7 = assay: as above; conditions: P. falciparum in erythrocytes, SYBR Green DNA, 72 h; series mostly up to 28.7 µM
How it was run: as §1

[4] = measured here: PEO1 parental Z-AUC
[5] = TFE3-RCC UOK109 viability, measured here: UOK109 Z-AUC
[6] = TFE3-RCC viability, measured here: UOK124 Z-AUC
[7] = TFE3-RCC viability, measured here: UOK145 Z-AUC

COc1ncnc(NS(=O)(=O)c2ccc(N)cc2)c1OC
1.63: Z-AUC [1, 4]
inactive: Z-AUC [1] 1.84 | activity, negative = inhibition ([3]; parasite line A) -18.9% | activity, negative = inhibition ([3]; parasite line B) 11.3% | Potency (7G8) | Potency (AA1029) | Potency (AS120) | Potency (ATS189) | Potency (ATS95) | Potency (C2A) | Potency (CP185) | Potency (CP191) | Potency (CP192) | Potency (CP194) | Potency (CP201) | Potency (CP203) | Potency (CP211) | Potency (CP215) | Potency (CP217) | Potency (CP237)
0.671: z-score [2, 7]
0.339: z-score [2, 6]
0.466: z-score [2, 5]
1.91: Z-AUC ([1]; measured here: PEO4 Z-AUC)

CN(C)c1ccc(C(=C2C=CC(=[N+](C)C)C=C2)c2ccc(N(C)C)cc2)cc1
active: Potency ([2]; TFE3-RCC UOK109 viability, active = Z-AUC below -0.8 in all three lines) 1180 nM | Potency ([3]; parasite line A) 224 nM | Potency ([3]; parasite line B) 282 nM | Potency (3D7) 282 nM | Potency (7G8) 251 nM | Potency (AA1029) 355 nM | Potency (AS120) 447 nM | Potency (ATS189) 282 nM | Potency (ATS95) 501 nM | Potency (C2A) 355 nM | Potency (CP185) 398 nM | Potency (CP191) 178 nM | Potency (CP192) 757 nM | Potency (CP194) 953 nM | Potency (CP201) 1200 nM | Potency (CP211) 151 nM | Potency (CP215) 1510 nM | Potency (CP217) 251 nM | Potency (CP237) 199 nM
-1.8: Z-AUC ([1]; measured here: PEO4 Z-AUC) | z-score [2, 7]
-1.68: Z-AUC [1, 4]
inactive: Z-AUC [1] -1.19
-1.93: z-score [2, 5]
-2.26: z-score [2, 6]

CCC(C)(C)c1ccc(CC(C)CN2C[C@@H](C)O[C@@H](C)C2)cc1 (stereo partly specified)
1.19: z-score [2, 7]
0.321: Z-AUC [1, 4]
active: Potency (7G8) 10000 nM
0.0457: z-score [2, 6]
0.288: Z-AUC ([1]; measured here: PEO4 Z-AUC)
inactive: Z-AUC [1] 0.498 | activity, negative = inhibition ([3]; parasite line A) -5% | activity, negative = inhibition ([3]; parasite line B) -10.4% | Potency (AA1029) | Potency (AS120) | Potency (ATS189) | Potency (ATS95) | Potency (C2A) | Potency (CP185) | Potency (CP191) | Potency (CP192) | Potency (CP194) | Potency (CP201) | Potency (CP203) | Potency (CP211) | Potency (CP215) | Potency (CP217)
0.00856: z-score [2, 5]

O=C(NCC1CN(c2ccc(N3CCOCC3=O)cc2)C(=O)O1)c1ccc(Cl)s1 (stereo unspecified)
0.607: z-score [2, 5]
-0.579: Z-AUC [1, 4]
0.507: z-score [2, 7]
inactive: Z-AUC [1] -0.884
0.69: z-score [2, 6]
-0.444: Z-AUC ([1]; measured here: PEO4 Z-AUC)

Cc1oc(=O)oc1CN1CCN(c2cc3c(cc2F)c(=O)c(C(=O)O)c2n3C(C)S2)CC1 (stereo unspecified)
0.456: z-score [2, 7]
active: Potency ([3]; parasite line A) 11200 nM | Potency ([3]; parasite line B) 8910 nM | Potency (3D7) 11200 nM | Potency (7G8) 3980 nM | Potency (AA1029) 6310 nM | Potency (AS120) 11200 nM | Potency (ATS189) 8910 nM | Potency (ATS95) 12600 nM | Potency (C2A) 10000 nM | Potency (CP185) 10000 nM | Potency (CP191) 12600 nM | Potency (CP217) 11200 nM | Potency (CP237) 10000 nM
-0.652: Z-AUC ([1]; measured here: PEO4 Z-AUC)
-0.35: Z-AUC [1, 4]
0.77: z-score [2, 5]
inactive: Z-AUC [1] -0.572
0.785: z-score [2, 6]

CC[C@H](NC(C)C)[C@H](O)c1ccc(O)c2[nH]c(=O)ccc12
1.42: z-score [2, 7]
inactive: Z-AUC [1] -0.979 | activity, negative = inhibition ([3]; parasite line A) 3.5% | activity, negative = inhibition ([3]; parasite line B) 5.44% | Potency (3D7) | Potency (7G8) | Potency (AA1029) | Potency (AS120) | Potency (ATS189) | Potency (ATS95) | Potency (C2A) | Potency (CP185) | Potency (CP191) | Potency (CP192) | Potency (CP194) | Potency (CP201) | Potency (CP203) | Potency (CP211) | Potency (CP215) | Potency (CP217) | Potency (CP237)
0.0233: Z-AUC ([1]; measured here: PEO4 Z-AUC)
0.0863: Z-AUC [1, 4]
0.735: z-score [2, 6]
0.709: z-score [2, 5]

CC(C)(C#N)c1cc(Cn2cncn2)cc(C(C)(C)C#N)c1
0.487: z-score [2, 7]
1.39: Z-AUC [1, 4]
inactive: Z-AUC [1] 1.1 | activity, negative = inhibition ([3]; parasite line A) 5.33% | activity, negative = inhibition ([3]; parasite line B) 14.1% | Potency (3D7) | Potency (7G8) | Potency (AA1029) | Potency (AS120) | Potency (ATS189) | Potency (ATS95) | Potency (C2A) | Potency (CP185) | Potency (CP191) | Potency (CP192) | Potency (CP194) | Potency (CP201) | Potency (CP203) | Potency (CP211) | Potency (CP215) | Potency (CP217) | Potency (CP237)
1.04: Z-AUC ([1]; measured here: PEO4 Z-AUC)
0.558: z-score [2, 5]
0.63: z-score [2, 6]

O=C(O)c1cc(=O)[nH]c(=O)[nH]1
-0.128: Z-AUC ([1]; measured here: PEO4 Z-AUC)
inactive: Z-AUC [1] 0.444 | activity, negative = inhibition ([3]; parasite line A) 24.2% | activity, negative = inhibition ([3]; parasite line B) 6.15% | Potency (3D7) | Potency (AA1029) | Potency (AS120) | Potency (ATS189) | Potency (ATS95) | Potency (C2A) | Potency (CP185) | Potency (CP191) | Potency (CP194) | Potency (CP201) | Potency (CP203) | Potency (CP211) | Potency (CP215) | Potency (CP217) | Potency (CP237)
-0.118: Z-AUC [1, 4]
1.38: z-score [2, 7]
0.79: z-score [2, 6]
1.07: z-score [2, 5]

CCCc1cc(C(N)=S)ccn1
1.99: Z-AUC ([1]; measured here: PEO4 Z-AUC)
0.537: z-score [2, 6]
inactive: Z-AUC [1] 1.52 | activity, negative = inhibition ([3]; parasite line A) 2.28% | activity, negative = inhibition ([3]; parasite line B) 5.15% | Potency (3D7) | Potency (7G8) | Potency (AA1029) | Potency (AS120) | Potency (ATS189) | Potency (ATS95) | Potency (C2A) | Potency (CP185) | Potency (CP191) | Potency (CP192) | Potency (CP194) | Potency (CP201) | Potency (CP203) | Potency (CP211) | Potency (CP215) | Potency (CP217) | Potency (CP237)
1.43: z-score [2, 5]
0.979: z-score [2, 7]
1.53: Z-AUC [1, 4]

NC(=O)c1ccc2[nH]ccc2c1
0.214: z-score [2, 5]
-0.451: Z-AUC [1, 4]
0.789: z-score [2, 6]
-0.798: Z-AUC ([1]; measured here: PEO4 Z-AUC)
-0.184: z-score [2, 7]
inactive: Z-AUC [1] -0.236
